SMILES strings stand for the structures.

The assay concerns H1299. The experiment in a line: difference in mean normalized H2B-mRuby nuclear fluorescence intensity relative to DMSO control (normalized intensity difference (DMSO = 0)); higher = stronger increase in transgene reporter fluorescence. As to conditions: 24 h. The procedure:
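Cancer cell lines stably expressing H2B-mRuby2 from a lentiviral PGK promoter were treated with each drug for 24 h and imaged on a Leica DMI8 (ex 541-551 / em 565-605 nm). Nuclei were segmented in CellProfiler. The value is the difference in mean per-nucleus normalized H2B-mRuby intensity versus DMSO-treated cells (about 3 repeats x 4 fields). Doxorubicin is itself fluorescent. Dasatinib is in nM.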

`O=C(Nc1ccc2[nH]nc(-c3ccncc3)c2c1)[C@@H]1CCN(CC(=O)N2CCN(c3ccc(-c4ncccn4)cc3)CC2)C1` (concentration unit: uM): the difference is, setting by setting: (concentration: 0.05) -0.0926; (concentration: 0.1) -0.0835; (concentration: 0.25) -0.13; (concentration: 1) -0.131; (concentration: 5) -0.0355.
Regarding `C[C@@H](Oc1cc(-c2cnn(C3CCNCC3)c2)cnc1N)c1c(Cl)ccc(F)c1Cl` (concentration unit: uM), the difference by setting is: (concentration: 0.25) 0.0337; (concentration: 1) -0.111; (concentration: 2.5) -0.0387; (concentration: 5) 0.194; (concentration: 10) 0.228.
`O=C(/C=C/c1cccc(S(=O)(=O)Nc2ccccc2)c1)NO` (concentration unit: uM) returned a difference (concentration: 0.25) of 0.186; a difference (concentration: 0.5) of 0.231; a difference (concentration: 1) of 0.491; a difference (concentration: 2.5) of 0.854; a difference (concentration: 5) of 1.19.
For `O=c1[nH]cc(F)c(=O)[nH]1` (concentration unit: uM), the difference by setting is: (concentration: 1) -0.0723; (concentration: 2.5) -0.0395; (concentration: 5) -0.107; (concentration: 10) -0.0707; (concentration: 25) -0.0709.
In turn, `CNC(=O)c1ccccc1Sc1ccc2c(/C=C/c3ccccn3)n[nH]c2c1` (concentration unit: uM) had a difference (concentration: 1) of -0.0324; a difference (concentration: 2.5) of 0.0393; a difference (concentration: 5) of 0.159; a difference (concentration: 10) of 0.14; a difference (concentration: 20) of 0.156.
In the case of `Cn1ncnc1[C@H]1c2n[nH]c(=O)c3cc(F)cc(c23)N[C@@H]1c1ccc(F)cc1` (concentration unit: uM), the difference is, setting by setting: (concentration: 1) 0.0403; (concentration: 2.5) -0.0275; (concentration: 5) 0.00616; (concentration: 10) 0.00511; (concentration: 25) 0.0863.
For the molecule `CO[C@H]1/C=C\C=C(/C)C(=O)NC2=CC(=O)C(NCCN(C)C)=C(C[C@@H](C)C[C@H](OC)[C@H](O)[C@@H](C)/C=C(\C)[C@@H]1OC(N)=O)C2=O` (concentration unit: nM), the difference runs as follows: (concentration: 5) 0.0988; (concentration: 25) 0.27; (concentration: 50) 0.565; (concentration: 100) 0.538; (concentration: 500) 0.571.
Take `COc1cccc2c1C(=O)c1c(O)c3c(c(O)c1C2=O)C[C@@](O)(C(=O)CO)C[C@@H]3O[C@H]1C[C@H](N)[C@H](O)[C@H](C)O1` (concentration unit: nM): the difference was found to be 0.0124 (concentration: 25); 0.112 (concentration: 100); 0.0484 (concentration: 250); 0.0826 (concentration: 1000); 0.218 (concentration: 2500).

Values taken from the supplement of paper PMC11026393.
